# According to PubChem BioAssay (NCATS):
# Values joined by “and” are separate entries in the source; they are usually repeats but may differ in a detail not shown here. Equal entries are not always repeated. Results filed as inconclusive are left out. Entries that show only a call come without a potency. Active and inactive are the calls of the source. Unless noted, the call rests on the fitted dose curve.
# Assays:
# [1] = qHTS for Inhibitors of the Functional Ribonucleoprotein Complex (vRNP) of Lassa (LASV) Arenavirus: LASV Primary Screen - GLuc reporter signal (AID 1347082; calls by dose curve; tested in HEK293 reporter line; further: nearly all actives have a fitted effect of over 60% in size)
# [2] = qHTS for Inhibitors of the Functional Ribonucleoprotein Complex (vRNP) of Lassa (LASV) Arenavirus: Viability assay - alamar blue signal for LASV Primary Screen (AID 1347083; calls by dose curve; tested in HEK293 reporter line; further: nearly all actives have a fitted effect of over 80% in size)
# [3] = qHTS for Inhibitors of the Functional Ribonucleoprotein Complex (vRNP) of Lymphocytic Choriomeningitis Arenaviruses (LCMV): Viability assay - alamar blue signal for LCMV Primary Screen (AID 1347085; calls by dose curve; tested in HEK293 reporter line; further: nearly all actives have a fitted effect of over 80% in size)
# [4] = molecular target: Nucleoprotein (Lymphocytic choriomeningitis virus (strain Armstrong)) (UniProt P09992); test: qHTS for Inhibitors of the Functional Ribonucleoprotein Complex (vRNP) of Lymphocytic Choriomeningitis Arenaviruses (LCMV): LCMV Primary Screen - GLuc reporter signal (AID 1347086); further: nearly all actives have a fitted effect of over 70% in size
# Sequence of Nucleoprotein (Lymphocytic choriomeningitis virus (strain Armstrong)) (P09992 whole entry, looked up): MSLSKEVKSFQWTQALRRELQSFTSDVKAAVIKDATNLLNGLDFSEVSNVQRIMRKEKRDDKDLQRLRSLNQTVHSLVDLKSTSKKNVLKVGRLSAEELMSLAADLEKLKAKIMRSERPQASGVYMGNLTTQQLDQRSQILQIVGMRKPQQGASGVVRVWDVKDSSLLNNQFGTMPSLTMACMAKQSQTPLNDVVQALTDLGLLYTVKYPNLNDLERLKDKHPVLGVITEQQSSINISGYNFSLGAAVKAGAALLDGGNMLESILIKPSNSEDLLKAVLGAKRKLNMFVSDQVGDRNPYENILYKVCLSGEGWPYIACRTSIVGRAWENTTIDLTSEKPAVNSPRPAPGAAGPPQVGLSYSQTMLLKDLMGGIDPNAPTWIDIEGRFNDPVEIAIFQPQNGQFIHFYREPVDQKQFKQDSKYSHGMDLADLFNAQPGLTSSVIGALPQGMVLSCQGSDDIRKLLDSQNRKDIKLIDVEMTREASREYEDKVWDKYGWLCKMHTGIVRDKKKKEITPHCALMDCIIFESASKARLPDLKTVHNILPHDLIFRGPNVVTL
# [5] = Primary qHTS for inhibitors of SARS-S pseudo-typed particle cell entry (AID 1479145); further: nearly all actives have a fitted effect of over 45% in size
# [6] = Primary qHTS for Huh7 cytotoxicity: counterscreen for inhibitors of MERS-S pseudotyped particle cell entry (AID 1479147); details: outcome: dose series up to 57.1 µM unless noted
# [7] = Primary qHTS for inhibitors of MERS-S pseudo-typed particle cell entry (AID 1479149); further: nearly all actives have a fitted effect of over 60% in size
# [8] = Primary qHTS for Vero E6 cytotoxicity: counterscreen for inhibitors of SARS-S pseudo-typed particle cell entry (AID 1479150); details: outcome: dose series up to 57.1 µM unless noted
# [9] = Cytotoxicity counterscreen for inhibitors of SARS-CoV-2 cell entry (AID 1645845); further: nearly all actives have a fitted effect of over 50% in size
# Procedure, shortened: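 HEK293-ACE2 cells (Expi293F stably expressing human ACE2) seeded overnight, then compound for 1 h plus 48 h at 37C. Viability as ATP content by luminescence; normalized to wells with cells and media-only wells.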
# [10] = Primary qHTS to identify inhibitors of SARS-CoV-2 cell entry (AID 1645846); details: activity change, negative = inhibition: at 57.1 µM (top of the series) unless noted; further: nearly all actives have a fitted effect of over 45% in size
# Procedure, shortened: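 Luminescence readout (Bright-Glo luciferase) 48 h after pseudoparticle addition. HEK293-ACE2 cells, 1500/well; compound pre-incubation 1 h; Normalized to spike PP and bald PP.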
# [11] = Validation screen for inhibitors of Lassa infection (AID 463096)
# [12] = molecular target: Alpha-galactosidase (Coffea arabica) (UniProt Q42656); test: Counterscreen for Glucocerebrosidase Inhibitors: qHTS Assay for Coffee Bean alpha-Galactosidase at pH 4.5 (AID 957; active means well fitted curve in the direction sought with a large enough effect; an effect the other way counts as inactive or inconclusive)
# Sequence of Alpha-galactosidase (Coffea arabica) (Q42656 whole entry, looked up): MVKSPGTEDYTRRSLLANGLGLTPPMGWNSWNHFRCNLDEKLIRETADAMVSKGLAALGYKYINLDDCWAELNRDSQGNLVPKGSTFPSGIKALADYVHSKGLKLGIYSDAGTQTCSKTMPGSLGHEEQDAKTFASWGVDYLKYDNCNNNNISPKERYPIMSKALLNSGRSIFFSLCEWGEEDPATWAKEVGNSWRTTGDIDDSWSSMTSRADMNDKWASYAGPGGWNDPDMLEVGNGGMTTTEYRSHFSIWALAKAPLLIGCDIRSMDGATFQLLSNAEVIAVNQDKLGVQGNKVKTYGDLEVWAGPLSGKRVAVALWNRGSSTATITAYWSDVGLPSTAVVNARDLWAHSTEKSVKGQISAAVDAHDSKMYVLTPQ
# Procedure, shortened: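 AC50 values derive from Hill-equation modeling of concentration-response data, normalized to no-enzyme and full-activity controls. The pH 4.5 citrate assay used 2 nM coffee bean enzyme and 80 uM fluorogenic substrate for 20 min.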
# [13] = molecular target: Alpha-galactosidase (Coffea arabica) (UniProt Q42656); test: Counterscreen for Glucocerebrosidase Inhibitors: qHTS Assay for Coffee Bean alpha-Galactosidase at pH 5.9 (AID 998; active means well fitted curve in the direction sought with a large enough effect; an effect the other way counts as inactive or inconclusive)
# Procedure, shortened: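 Green coffee bean enzyme (2 nM) with 4-methylumbelliferyl alpha-D-galactopyranoside (80 uM) in 50 mM citric acid, 0.005% Tween-20, pH 5.9, 20 min at room temperature; compounds 0.7 nM–77 uM. Stopped at pH 10, fluorescence Ex365/Em440; Hill-fit AC50.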
# [14] = Inducers of the Endoplasmic Reticulum Stress Response (ERSR) in human glioma: Validation (AID 504836; active means well fitted curve in the direction sought with a large enough effect; an effect the other way counts as inactive or inconclusive)
# Procedure, shortened: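 Stably transfected U87-MG glioma cells carrying a GRP78-based luciferase sensor; 16 h compound incubation. Luminescence end-point read 10 min after Bright-Glo addition at room temperature.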
# [15] = qHTS for inhibitors of Rabies Virus screened against the NCATS CANVASS Library (AID 1347402)
Structure (SMILES),Potency [1],Potency [2],Potency [3],Potency [4],Potency [5],outcome [6],Potency [7],outcome [8],Potency [9],Potency [10],"activity change, negative = inhibition [10]",Potency [11],outcome [12],outcome [13],outcome [14],outcome [15],outcome [5],"activity change, negative = inhibition [7]"
COc1cc2c(c(OC)c1OC)-c1c(cc3c(c1OC)OCO3)C[C@H](C)[C@@](C)(O)C2,inactive,inactive,inactive,inactive,inactive,inactive,inactive,inactive,inactive,,,,,,,,,
CO/N=C(\C(=O)N[C@@H]1C(=O)N2C(C(=O)O)=C(COC(C)=O)CS[C@H]12)c1csc(N)n1,inactive,inactive,inactive,inactive,inactive,inactive,inactive,inactive,inactive,inactive,,,,,,,,
Cc1cn([C@@H]2C[C@@H](O)[C@H](CO)O2)c(=O)[nH]c1=O,inactive,inactive,inactive,inactive,inactive,inactive,inactive,inactive,inactive,,-18% and -32.2%,,,,,,,
C[C@]12CCC(=O)C[C@@H]1CC[C@@H]1[C@@H]2CC[C@]2(C)C=CC[C@@H]12,inactive,inactive,inactive,inactive,inactive,inactive,inactive,inactive,inactive,,-21.9%,,,,,,,
CN[C@H](CC(C)C)C(=O)N[C@H]1C(=O)N[C@@H](CC(N)=O)C(=O)N[C@H]2C(=O)N[C@H]3C(=O)N[C@H](C(=O)N[C@H](C(=O)O)c4cc(O)cc(O)c4-c4cc3ccc4O)[C@H](O)c3ccc(c(Cl)c3)Oc3cc2cc(c3O[C@@H]2O[C@H](CO)[C@@H](O)[C@H](O)[C@H]2O[C@H]2C[C@](C)(N)[C@H](O)[C@H](C)O2)Oc2ccc(cc2Cl)[C@H]1O,inactive,inactive,inactive,inactive,inactive,inactive [at 26.4 µM],inactive,inactive,inactive,,-14.9% [at 27.1 µM] and -31.1% [at 27.1 µM],inactive,,,,,,
CC(=O)NCCc1c[nH]c2ccc(O)cc12,inactive,inactive,inactive,inactive,,,,,,,,inactive,inactive,inactive,inactive,inactive,,
CCCC1O[C@@H]2C[C@H]3[C@@H]4CCC5=CC(=O)C=C[C@]5(C)[C@H]4[C@@H](O)C[C@]3(C)[C@]2(C(=O)CO)O1 (stereo partly specified),inactive,inactive,inactive,inactive,inactive,inactive,inactive,inactive,inactive,,-23.4%,,inactive,,inactive,,,
CCCCCCCC(=O)O,inactive,inactive,inactive,inactive,inactive,inactive,inactive,inactive,inactive,,1.02%,,,,,,,
NCC1CCC(C(=O)O)CC1 (stereo unspecified),inactive,inactive,inactive,inactive,,inactive [at 11.4 µM],,inactive [at 11.4 µM],inactive,inactive,,,,,,,inactive [at 11.4 µM],2.4% [at 11.4 µM] (inactive)
